Experimental data taken from PubChem BioAssay (EPA / NIEHS).
Where “and” joins values, the source holds several entries; their conditions need not be identical. Identical values can stand only once. The source holds several records for some structures; these can differ, active in one and inactive in another. Calls of active or inactive are those of the source. Rule for the calls: active = hit-call score of the fitted dose curve at least 0.9, where 1 is the maximum; inactive = score below 0.9.

Experiments:
[1] = IUF_NPC2c_oligodendrocyte_migration_120hr: Leibniz Research Institute for Environmental Medicine (IUF) 120-hour Neural Progenitor Cell Migration Assay for Oligodendrocyte Migration (NPC2c) (AID 2284297);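 note: O4-positive oligodendrocyte migration distance divided by radial glia migration distance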
Summary of the method: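 Exposure runs 5 days from differentiation onset at 37C, seven concentrations plus solvent control, DMSO at most 0.1%, applied to primary hNPC spheres on laminin. After fixation, O4 immunostaining gives oligodendrocyte distance from the sphere core, relative to radial glia migration.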

[2] = IUF_NPC2a_radial_glia_migration_120hr: Leibniz Research Institute for Environmental Medicine (IUF) 120-hour Neural Progenitor Cell Migration Assay for Radial Glia Migration (NPC2a) (AID 2284298)
Summary of the method: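 Migration distance in um, sphere core edge to migration-area edge, derived by nuclei-density algorithm from Hoechst images after 120 h compound exposure. Primary hNPC spheres differentiated on poly-D-lysine/laminin in N2 medium, 37C; medium half-replaced day 3.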

[3] = IUF_NPC2a_radial_glia_migration_72hr: Leibniz Research Institute for Environmental Medicine (IUF) 72-hour Neural Progenitor Cell Migration Assay for Radial Glia Migration (NPC2a) (AID 2284299)
Summary of the method: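 Human fetal neural progenitor spheres (0.3 mm) plated on poly-D-lysine/laminin in N2 differentiation medium and exposed from day 0 at 7 concentrations; radial glia migration distance from sphere edge measured at 72 h on brightfield images, mean of four directions, vs DMSO.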

[4] = IUF_NPC2b_neuronal_migration_120hr: Leibniz Research Institute for Environmental Medicine (IUF) 120-hour Neural Progenitor Cell Migration Assay for Neuron Migration (NPC2b) (AID 2284300)
Summary of the method: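 TUBB3-positive neurons are imaged after 120 h of differentiation, and their mean distance from the sphere edge is normalised to radial glia migration. Single 0.3 mm fetal hNPC spheres on poly-D-lysine/laminin received 7 compound concentrations, ≤0.1% DMSO, refreshed at day 3.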

[5] = IUF_NPC3_neuronal_differentiation_120hr: Leibniz Research Institute for Environmental Medicine (IUF) 120-hour Neuronal Differentiation Assay (NPC3) (AID 2284301)
Summary of the method: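 Human fetal (GW 16-19) neural progenitor spheres (0.3 mm) plated on poly-D-lysine/laminin in N2 differentiation medium, exposed 120 h at 37C with half-medium renewal day 3; 7 concentrations. TUBB3+ cells as % of Hoechst nuclei, CNN-identified; DMSO baseline.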

[6] = IUF_NPC4_neurite_length_120hr: Leibniz Research Institute for Environmental Medicine (IUF) 120-hour Neuronal Morphology Assay for Neurite Length (NPC4) (AID 2284302)
Summary of the method: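 Human fetal neural progenitor spheres (0.3 mm) plated on poly-D-lysine/laminin in N2 differentiation medium, exposed from day 0 for 120 h with half-medium refresh at day 3, 37C. Mean neurite length (um) of TUBB3-positive neurons from skeletonized immunostaining images; DMSO ≤0.1%.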

[7] = read-out: Plasminogen activator inhibitor-1 (PAI1), SERPINE1 (gene 5054); experiment: BSK_CASM3C_PAI1: BioMAP Diversity Plus: CASM3C Assay for Plasminogen activator inhibitor-1 (PAI1) Biomarker Activity (AID 2284284); settings: primary human coronary artery smooth muscle cells;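 note: PAI-1 protein level measured by ELISA 24 h after dosing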
[8] = read-out: Monocyte Chemoattractant Protein-1 (MCP1), CCL2 (gene 6347); experiment: BSK_hDFCGF_MCP1: BioMAP Diversity Plus: hDFCGF Assay for Monocyte Chemoattractant Protein-1 (MCP1) Biomarker Activity (AID 2284285); settings: primary human foreskin fibroblasts
Summary of the method: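 Human foreskin fibroblasts (hDFCGF system) were exposed to compound and secreted MCP-1 was measured by ELISA after 24 hours. Activity was fitted relative to DMSO. Cytotoxicity was checked by SRB total-protein staining in parallel cultures.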

[9] = read-out: Vascular cell adhesion molecule 1 (VCAM1), VCAM1 (gene 7412); experiment: BSK_IMphg_VCAM1: BioMAP Diversity Plus: IMphg Assay for Vascular cell adhesion molecule 1 (VCAM1) Biomarker Activity (AID 2284286); settings: primary human endothelial cells with macrophages
Summary of the method: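 Human venular endothelial cells co-cultured with macrophages; VCAM-1 quantified by ELISA 24 h after dosing, fitted in the positive direction against DMSO. Cytotoxicity was checked in parallel cultures by SRB total-protein staining (0.1% SRB after 10% TCA fixation, 560 nm).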

[10] = read-out: Intercellular Adhesion Molecule 1 (ICAM1), ICAM1 (gene 3383); experiment: BSK_hDFCGF_ICAM1: BioMAP Diversity Plus: hDFCGF Assay for Intercellular Adhesion Molecule 1 (ICAM1) Biomarker Activity (AID 2284287); settings: primary human foreskin fibroblasts
Summary of the method: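 Primary human foreskin fibroblasts (hDFCGF system) dosed with chemical; ICAM-1 quantified by ELISA at 24 h relative to DMSO. Parallel SRB total-protein staining to assess overt cytotoxicity.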

CD40, CD40 (gene 958) = experiment: BSK_IMphg_CD40: BioMAP Diversity Plus: IMphg Assay for CD40 Biomarker Activity (AID 2284288); settings: primary human endothelial cells with macrophages
Summary of the method: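 Venular endothelial cells co-cultured with macrophages (human primary), CD40 measured by ELISA 24 h after dosing. Positive-direction fit vs DMSO baseline; cytotoxicity tracked by SRB total-protein staining in parallel cultures.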

[11] = read-out: TIMP metallopeptidase inhibitor 2 (TIMP2), TIMP2 (gene 7077); experiment: BSK_hDFCGF_TIMP2: BioMAP Diversity Plus: hDFCGF Assay for TIMP metallopeptidase inhibitor 2 (TIMP2) Biomarker Activity (AID 2284289); settings: primary human foreskin fibroblasts
Summary of the method: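 Primary human foreskin fibroblasts in the hDFCGF system, dosed for 24 h; TIMP-2 level measured by ELISA, fitted in the positive direction against DMSO; cytotoxicity checked in parallel by sulforhodamine B total protein staining.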

[12] = read-out: Interleukin-1 alpha (IL1a), IL1A (gene 3552); experiment: BSK_IMphg_IL1a: BioMAP Diversity Plus: IMphg Assay for Interleukin-1 alpha (IL1a) Biomarker Activity (AID 2284290); settings: primary human endothelial cells with macrophages
Summary of the method: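 Human venular endothelial cells co-cultured with macrophages, IMphg system. IL-1α is measured by ELISA 24 h after dosing and fitted in the positive direction against DMSO. Cytotoxicity is assessed by SRB staining of parallel cultures.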

[13] = read-out: E-selectin (Homo sapiens) (UniProt P16581); experiment: BSK_IMphg_ESelectin: BioMAP Diversity Plus: IMphg Assay for Eselectin Biomarker Activity (AID 2284291); settings: primary human endothelial cells with macrophages
Summary of the method: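 Human venular endothelial cell–macrophage co-culture, E-selectin measured by ELISA 24 h after chemical dosing. Signal fitted in the positive direction against DMSO as negative control and baseline.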

[14] = BSK_IMphg_SRB: Viability Assessment in the BioMAP Diversity Plus: IMphg Assay (AID 2284292); settings: primary human endothelial cells with macrophages;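 note: measured one day after compound addition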
Summary of the method: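 Human venular endothelial cells with macrophages, 24 h after chemical dosing; total protein by 0.1% SRB staining after 10% TCA fixation, read at 560 nm. Positive-direction fitting versus DMSO baseline.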

[15] = read-out: Macrophage colony-stimulating factor (MCSF), CSF1 (gene 1435); experiment: BSK_IMphg_MCSF: BioMAP Diversity Plus: IMphg Assay for Macrophage colony-stimulating factor (MCSF) Biomarker Activity (AID 2284293); settings: primary human endothelial cells with macrophages
Summary of the method: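 Co-culture of human venular endothelial cells and macrophages, 24 hours of chemical exposure. M-CSF quantified by ELISA, with parallel SRB total-protein staining for cytotoxicity; activity fitted relative to DMSO.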

[16] = read-out: Interleukin-10 (IL10), IL10 (gene 3586); experiment: BSK_IMphg_IL10: BioMAP Diversity Plus: IMphg Assay for Interleukin-10 (IL10) Biomarker Activity (AID 2284294); settings: primary human endothelial cells with macrophages
Summary of the method: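 Human venular endothelial cells cocultured with macrophages, dosed 24 h; IL-10 measured by ELISA, activity relative to DMSO. Cytotoxicity assessed in parallel cultures by sulforhodamine B total-protein staining.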

[17] = BSK_IMphg_SRB.Mphg: Macrophage Viability Assessment in the BioMAP Diversity Plus: IMphg Assay (AID 2284295); settings: primary human endothelial cells with macrophages
Summary of the method: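 Venular endothelial cells co-cultured with macrophages, read 24 h after dosing. Total protein measured by 0.1% SRB staining after 10% TCA fixation, absorbance at 560 nm. Fitted in positive direction against DMSO baseline.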

[18] = read-out: Thrombomodulin, THBD (gene 7056); experiment: BSK_LPS_Thrombomodulin: BioMAP Diversity Plus: LPS Assay for Thrombomodulin Biomarker Activity (AID 2284296); settings: primary human HUVEC with PBMC
Summary of the method: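 Human umbilical vein endothelial cells co-cultured with PBMC and stimulated with LPS; cell-surface thrombomodulin measured by ELISA 24 hours after compound. Gain or loss versus DMSO; cytotoxicity checked by SRB staining in parallel cultures.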

CD69, CD69 (gene 969) = experiment: BSK_LPS_CD69: BioMAP Diversity Plus: LPS Assay for CD69 Biomarker Activity (AID 2284303); settings: primary human HUVEC with PBMC
Summary of the method: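 Human umbilical vein endothelial cells co-cultured with PBMC under LPS stimulation, chemical exposure 24 h; cell-surface CD69 measured by ELISA and fitted in the positive direction versus DMSO.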

Measured: AC50

Sequence of E-selectin (Homo sapiens) (P16581 whole entry, looked up): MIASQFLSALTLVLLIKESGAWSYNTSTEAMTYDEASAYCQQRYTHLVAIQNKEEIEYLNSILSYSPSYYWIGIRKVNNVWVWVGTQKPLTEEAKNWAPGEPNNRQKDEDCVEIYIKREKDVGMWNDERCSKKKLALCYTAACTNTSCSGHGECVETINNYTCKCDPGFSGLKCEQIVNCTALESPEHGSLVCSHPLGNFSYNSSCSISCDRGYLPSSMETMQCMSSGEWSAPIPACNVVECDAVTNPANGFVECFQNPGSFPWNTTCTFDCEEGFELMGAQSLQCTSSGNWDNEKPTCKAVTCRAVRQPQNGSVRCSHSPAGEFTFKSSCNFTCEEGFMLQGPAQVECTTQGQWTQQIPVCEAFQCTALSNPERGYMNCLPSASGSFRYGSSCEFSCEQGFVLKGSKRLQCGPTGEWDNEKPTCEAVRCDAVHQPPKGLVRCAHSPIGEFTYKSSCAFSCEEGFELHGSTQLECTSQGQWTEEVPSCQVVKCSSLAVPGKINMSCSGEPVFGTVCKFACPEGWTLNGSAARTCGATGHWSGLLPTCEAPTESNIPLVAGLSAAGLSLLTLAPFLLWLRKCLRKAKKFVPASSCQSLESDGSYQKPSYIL

CC(C)COC(=O)c1ccccc1C(=O)OCC(C)C
inactive: [1] | [2] | [3] | [4] | [5] | [6]

CCCCOC(=O)c1ccccc1C(=O)OCc1ccccc1
inactive: [1] | [2] | [4] | [5] | [6]
active: [3] 18.5 µM

CC(C)(C)C(O)(CCc1ccc(Cl)cc1)Cn1cncn1 (configuration not stated)
inactive: [1] | [3] | [4] | [5] | [6]

CCNS(=O)(=O)C(F)(F)C(F)(F)C(F)(F)C(F)(F)C(F)(F)C(F)(F)C(F)(F)C(F)(F)F
inactive: [7] | CD40, CD40 (gene 958) | [12] | [14] | [15] | [16] | [17] | [18] | CD69, CD69 (gene 969)
active: [8] 49.3 µM and 46.9 µM | [9] 48 µM and 49.6 µM | [10] 42.5 µM and 48.4 µM | CD40, CD40 (gene 958) 26.6 µM | [11] 30 µM and 46.5 µM | [13] 10.8 µM and 30 µM | [17] 30 µM | [18] 54.5 µM | CD69, CD69 (gene 969) 15.4 µM

COC(=O)Nc1nc2ccccc2[nH]1
active: [2] 11.3 µM | [3] 8.09 µM | [6] 8.96 µM
inactive: [1] | [4] | [5]

CCC[CH2][Sn]([Cl])([CH2]CCC)[CH2]CCC
active: [1] 0.325 µM | [2] 0.37 µM | [3] 0.386 µM | [4] 0.319 µM | [5] 0.284 µM | [6] 0.303 µM

CNC(=O)Oc1cccc2c1OC(C)(C)C2
inactive: [1] | [2] | [3] | [4] | [5] | [6]

COP(=S)(OC)SCN1C(=O)c2ccccc2C1=O
inactive: [1] | [2] | [3] | [4] | [5] | [6]

[O-][Cl+]O
inactive: [1] | [2] | [3] | [4] | [5] | [6]

O=P(OCCCl)(OCCCl)OCCCl
inactive: [1] | [2] | [3] | [4] | [5] | [6]

OCCOCCO
inactive: [1] | [2] | [3] | [4] | [5] | [6]
